Results on 10 compounds are retold here after PubChem BioAssay (EPA / NIEHS).

For orientation: AC50 means the concentration at which the activity in the assay is half-maximal.

For experiment [1], the target named is Glucocorticoid receptor (Homo sapiens) (UniProt P04150). In words: ATG_GR_TRANS: Attagene TRANS-FACTORIAL HepG2 Assay for human Glucocorticoid Receptor (GR) (AID 2282978; active = hit-call score of the fitted dose curve at least 0.9, where 1 is the maximum;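 note: activators score as hits since higher reporter transcript over DMSO is fitted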). The conditions noted are these: HepG2 Attagene TRANS GR reporter, mRNA transcription. Summed up:
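In this trans-factorial format, exogenous NR-GAL4 chimeric proteins in transfected HepG2 cells regulate GAL4-UAS reporter transcription. After 24 h treatment, reporter mRNA induction relative to DMSO is read by RT-PCR and capillary electrophoresis.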

Experiment [2] can be described thus: ATG_M_06_TRANS: Attagene TRANS-FACTORIAL HepG2 Assay for M06 Transcription Factor (Internal Marker) (AID 2282983; active = hit-call score of the fitted dose curve at least 0.9, where 1 is the maximum;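 note: reporter transcript level by RT-PCR then capillary electrophoresis fluorescence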). The conditions noted are these: HepG2 Attagene TRANS M06 internal marker reporter. An outline of the steps: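 Measured by capillary electrophoresis of fluorescently labelled RT-PCR products, this endpoint reflects reporter mRNA in HepG2 cells harbouring exogenous NR-GAL4 reporter constructs after 24 h exposure, with DMSO as baseline.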

Experiment [3] in a line: ATG_M_32_TRANS: Attagene TRANS-FACTORIAL HepG2 Assay for M32 Transcription Factor (Internal Marker) (AID 2282984; active = hit-call score of the fitted dose curve at least 0.9, where 1 is the maximum;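 note: transcript level of a background control reporter unit measured by RT-PCR and capillary electrophoresis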). The following applies: HepG2 Attagene TRANS M32 internal marker reporter. An outline of the steps:
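HepG2 cells transiently transfected with multiple GAL4-UAS reporter transcription units, dosed for 24 hours; reporter mRNA quantified by RT-PCR, 6-FAM primer extension, HpaI digestion and capillary electrophoresis. Gain-of-signal fitted versus DMSO baseline; internal background-control marker.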

For experiment [4], the target named is Nuclear receptor subfamily 4 group A member 2 (Homo sapiens) (UniProt P43354). In words: ATG_NURR1_TRANS: Attagene TRANS-FACTORIAL HepG2 Assay for human Nuclear Receptor Related Protein 1 (NURR1) (AID 2282985; active = hit-call score of the fitted dose curve at least 0.9, where 1 is the maximum). The following applies: HepG2 Attagene TRANS reporter, mRNA readout. An outline of the steps: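 HepG2 cells transiently transfected with GAL4-UAS reporter units and chimeric NR-Gal4 constructs; chemical exposure 24 h. Reporter mRNA quantified by RT-PCR, fluorescent labelling and capillary electrophoresis; gain of signal fitted relative to DMSO baseline.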

For experiment [5], the target named is Transcriptional activator Myb (Homo sapiens) (UniProt P10242). In words: ATG_Myb_CIS: Attagene CIS-FACTORIAL HepG2 Assay for human Myeloblastosis (Myb) Proto-Oncogene Transcription Factor (AID 2282986). The following applies: HepG2 Attagene CIS-FACTORIAL Myb reporter transcription; actives raise or lower the signal. Summed up:
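Steps: transfect HepG2 with cis-regulated reporter units; dose with chemical for 24 h; isolate RNA, reverse-transcribe, PCR-amplify and FAM-label reporter sequences; digest with HpaI; resolve by capillary electrophoresis. Activity fitted in both directions relative to DMSO.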

Experiment [6] concerns the target Nuclear respiratory factor 1 (Homo sapiens) (UniProt Q16656). In words: ATG_NRF1_CIS: Attagene CIS-FACTORIAL HepG2 Assay for human Nuclear Respiratory Factor 1 (NRF1) Orphan Gene (AID 2282987). The following applies: HepG2 NRF1 cis-element reporter, Attagene multiplex; actives raise or lower the signal. Summed up:
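Fluorescence intensity of labelled reporter cDNA fragments, resolved by capillary electrophoresis, served as readout for NRF1 cis-element activity. Transiently transfected HepG2 cells were dosed for 24 hours; activity in either direction was fitted against DMSO negative control.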

The nature of experiment [7]: ATG_NFI_CIS: Attagene CIS-FACTORIAL HepG2 Assay for human Nuclear Factor I (NFI) (AID 2282989). The following applies: HepG2 cis-regulatory reporter, NFI response element transcription; actives raise or lower the signal. An outline of the steps: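 HepG2, transient MRTU, 24 h exposure; RNA→cDNA→PCR→FAM label→HpaI→CE fluorescence. Bidirectional fit, DMSO = baseline.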

The target of experiment [8] is Myc proto-oncogene protein (Homo sapiens) (UniProt P01106). In words: ATG_Myc_CIS: Attagene CIS-FACTORIAL HepG2 Assay for human Myelocytomatosis (Myc) Proto-Oncogene Transcription Factor (AID 2282990). The following applies: HepG2, Attagene cis-reporter transcription factor activity; actives raise or lower the signal. Summed up:
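Multiplexed cis-reporter transcription in HepG2 cells after 24 h chemical treatment. Reporter mRNA measured by RT-PCR and capillary electrophoresis fluorescence; activity fitted bidirectionally against DMSO control.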

Experiment [9] can be described thus: ATG_NF_kB_CIS: Attagene CIS-FACTORIAL HepG2 Assay for human Nuclear Factor Kappa B (NF-kB) (AID 2282991). The conditions noted are these: HepG2 Attagene cis-factorial NF-kB reporter mRNA; actives raise or lower the signal. An outline of the steps:
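Endogenous transcription factor activity in HepG2 was captured via cis-regulated reporter constructs; after 24 h dosing, reporter mRNA was reverse-transcribed, amplified, fluorescently labelled and sized by capillary electrophoresis, with activity fitted bidirectionally relative to DMSO.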

Experiment [10] is described as follows: ATG_NRF2_ARE_CIS: Attagene CIS-FACTORIAL HepG2 Assay for human Nuclear Factor Erythroid 2 Related Factor 2 (NFR2) response to Antioxidant Response Elements (ARE) (AID 2282992). The following applies: HepG2 Attagene ARE/NRF2 reporter, transcription factor activity; actives raise or lower the signal. An outline of the steps: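 Multiplexed reporter mRNA profiling in HepG2 after a 24 h chemical exposure. Curves fitted in both directions relative to DMSO negative control.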

Experiment [11] in a line: ATG_Oct_MLP_CIS: Attagene CIS-FACTORIAL HepG2 Assay for human Octamer-Binding Transcription Factor (Oct) (AID 2282993). The conditions noted are these: HepG2 Attagene cis-factorial Oct reporter, mRNA; actives raise or lower the signal. An outline of the steps:
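Multiplexed cis-reporter assay in human liver HepG2 cells, 24 h incubation. Reporter RNA amplified and labelled, then resolved by capillary electrophoresis; DMSO serves as negative control and baseline.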

Experiment [12] concerns the target Cellular tumor antigen p53 (Homo sapiens) (UniProt P04637). In words: ATG_p53_CIS: Attagene CIS-FACTORIAL HepG2 Assay for human p53 Transcription Factor (AID 2282994). The conditions noted are these: HepG2 p53 cis-element reporter, Attagene mRNA; actives raise or lower the signal. Summed up: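 Multiplexed reporter mRNA assay in human HepG2 liver cells; cis-regulated units report endogenous factor activity. Values come from bidirectional curve fitting against DMSO negative control after 24 h treatment.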

Experiment [13] addresses Oxysterols receptor LXR-alpha (Homo sapiens) (UniProt Q13133). In words: ATG_LXRa_TRANS: Attagene TRANS-FACTORIAL HepG2 Assay for human Liver X Receptor alpha (LXRa) (AID 2282980; active = hit-call score of the fitted dose curve at least 0.9, where 1 is the maximum). The conditions noted are these: HepG2 Attagene TRANS reporter, LXRa transactivation. An outline of the steps:
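Transient HepG2 transfectants, 24 h dosing, RT-PCR/CE mRNA reporter quantitation; gain-of-signal vs DMSO.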

Experiment [14] addresses Oxysterols receptor LXR-beta (Homo sapiens) (UniProt P55055). In words: ATG_LXRb_TRANS: Attagene TRANS-FACTORIAL HepG2 Assay for human Liver X Receptor beta (LXRb) (AID 2282981; active = hit-call score of the fitted dose curve at least 0.9, where 1 is the maximum). The conditions noted are these: HepG2 Attagene TRANS GAL4-LXRb reporter, mRNA. An outline of the steps: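 HepG2 cells transiently transfected with multiple reporter transcription units carrying chimeric NR-Gal4 proteins acting on GAL4-UAS reporters; compound exposure 24 h. Reporter mRNA quantified by RT-PCR, 6-FAM labelling, HpaI digestion and capillary electrophoresis; gain of signal versus DMSO.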

The target of experiment [15] is Hepatocyte nuclear factor 4-alpha (Homo sapiens) (UniProt P41235). In words: ATG_HNF4a_TRANS: Attagene TRANS-FACTORIAL HepG2 Assay for human Hepatocyte Nuclear Factor 4 alpha (HNF4a) (AID 2282982; active = hit-call score of the fitted dose curve at least 0.9, where 1 is the maximum). The conditions noted are these: HepG2 HNF4a transactivation reporter, mRNA readout. An outline of the steps: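 HepG2 cells transiently transfected with multiplexed GAL4-UAS reporter units responsive to chimeric NR-GAL4 proteins; compound exposure 24 h. Reporter mRNA quantified by RT-PCR, 6-FAM labelling, HpaI digestion and capillary electrophoresis; gain of signal versus DMSO baseline.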

The target of experiment [16] is Bile acid receptor (Homo sapiens) (UniProt Q96RI1). In words: ATG_FXR_TRANS: Attagene TRANS-FACTORIAL HepG2 Assay for Farnesoid X Receptor (FXR) (AID 2282979; active = hit-call score of the fitted dose curve at least 0.9, where 1 is the maximum;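 note: hits raise reporter mRNA above DMSO so AC50 marks FXR activation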). The conditions noted are these: HepG2 Attagene TRANS FXR-GAL4 reporter transcription. An outline of the steps:
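Chimeric FXR-GAL4 activity in transiently transfected human HepG2 liver cells is scored as induction of reporter mRNA after 24 h of dosing. Detection uses RT-PCR with fluorescent labelling and capillary electrophoresis, with DMSO serving as baseline.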

The nature of experiment [17]: BSK_3C_TissueFactor: BioMAP Diversity Plus: 3C Assay for Tissue Factor Biomarker Activity (AID 2282997). The conditions noted are these: BioMAP 3C HUVEC, tissue factor biomarker readout; actives raise or lower the signal. Summed up: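 Values derive from bidirectional curve fitting against DMSO of Tissue Factor ELISA signals, taken 24 h after dosing primary human umbilical vein endothelial cells.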

Experiment [18] can be described thus: BSK_3C_uPAR: BioMAP Diversity Plus: 3C Assay for Urokinase-type plasminogen activator receptor (uPAR) Biomarker Activity (AID 2282998). The following applies: BioMAP 3C HUVEC, uPAR biomarker ELISA; actives raise or lower the signal. An outline of the steps: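 Dose primary human umbilical vein endothelial cells, incubate 24 h, measure cell-surface uPAR by ELISA, then fit the signal in both directions against the DMSO negative control.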
For orientation: ELISA stands for enzyme-linked immunosorbent assay.

Experiment [19] in a line: BSK_3C_VCAM1: BioMAP Diversity Plus: 3C Assay for Vascular cell adhesion molecule 1 (VCAM1) Biomarker Activity (AID 2282999). The following applies: BioMAP 3C HUVEC, VCAM1 ELISA, cytokine-stimulated; actives raise or lower the signal. Summed up: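 Human umbilical vein endothelial cells were dosed with compound for 24 h, after which cell-surface VCAM-1 was quantified by ELISA. Bidirectional curve fitting used DMSO as negative control and activity baseline.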

Records with an inconclusive call do not appear. Activity calls are given as the source filed them. Rule for the calls, unless noted: active = hit-call score of the fitted dose curve at least 0.9, where 1 is the maximum; inactive = score below 0.9.

Sequence of Cellular tumor antigen p53 (Homo sapiens) (P04637 whole entry, looked up): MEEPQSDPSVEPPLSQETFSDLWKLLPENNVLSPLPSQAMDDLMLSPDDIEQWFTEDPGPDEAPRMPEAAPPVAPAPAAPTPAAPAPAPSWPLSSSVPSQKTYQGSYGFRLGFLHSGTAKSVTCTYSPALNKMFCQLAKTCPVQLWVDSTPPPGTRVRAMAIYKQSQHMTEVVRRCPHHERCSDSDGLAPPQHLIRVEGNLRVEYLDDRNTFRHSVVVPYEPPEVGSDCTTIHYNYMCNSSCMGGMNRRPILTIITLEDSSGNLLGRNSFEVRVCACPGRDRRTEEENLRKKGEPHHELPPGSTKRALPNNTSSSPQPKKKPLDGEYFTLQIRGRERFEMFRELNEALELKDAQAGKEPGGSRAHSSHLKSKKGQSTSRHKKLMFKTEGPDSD
Sequence of Transcriptional activator Myb (Homo sapiens) (P10242 whole entry, looked up): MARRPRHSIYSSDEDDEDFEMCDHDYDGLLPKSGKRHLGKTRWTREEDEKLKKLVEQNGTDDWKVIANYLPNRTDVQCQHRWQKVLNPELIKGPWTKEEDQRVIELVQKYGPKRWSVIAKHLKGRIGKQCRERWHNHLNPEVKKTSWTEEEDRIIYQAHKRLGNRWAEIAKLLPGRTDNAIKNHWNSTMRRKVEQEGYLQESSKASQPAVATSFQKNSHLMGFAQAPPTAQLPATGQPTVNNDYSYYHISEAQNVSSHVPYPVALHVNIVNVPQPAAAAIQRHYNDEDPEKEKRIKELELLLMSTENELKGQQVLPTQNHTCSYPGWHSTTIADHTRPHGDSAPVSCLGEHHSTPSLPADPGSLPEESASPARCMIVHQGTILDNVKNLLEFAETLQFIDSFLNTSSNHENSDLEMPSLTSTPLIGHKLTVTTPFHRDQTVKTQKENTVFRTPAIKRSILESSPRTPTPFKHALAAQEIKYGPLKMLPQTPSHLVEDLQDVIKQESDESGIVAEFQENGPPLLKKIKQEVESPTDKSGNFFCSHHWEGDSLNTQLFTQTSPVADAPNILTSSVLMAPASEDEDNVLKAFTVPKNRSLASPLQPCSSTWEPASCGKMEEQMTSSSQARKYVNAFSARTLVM
Sequence of Glucocorticoid receptor (Homo sapiens) (P04150 whole entry, looked up, the tested form may be a part): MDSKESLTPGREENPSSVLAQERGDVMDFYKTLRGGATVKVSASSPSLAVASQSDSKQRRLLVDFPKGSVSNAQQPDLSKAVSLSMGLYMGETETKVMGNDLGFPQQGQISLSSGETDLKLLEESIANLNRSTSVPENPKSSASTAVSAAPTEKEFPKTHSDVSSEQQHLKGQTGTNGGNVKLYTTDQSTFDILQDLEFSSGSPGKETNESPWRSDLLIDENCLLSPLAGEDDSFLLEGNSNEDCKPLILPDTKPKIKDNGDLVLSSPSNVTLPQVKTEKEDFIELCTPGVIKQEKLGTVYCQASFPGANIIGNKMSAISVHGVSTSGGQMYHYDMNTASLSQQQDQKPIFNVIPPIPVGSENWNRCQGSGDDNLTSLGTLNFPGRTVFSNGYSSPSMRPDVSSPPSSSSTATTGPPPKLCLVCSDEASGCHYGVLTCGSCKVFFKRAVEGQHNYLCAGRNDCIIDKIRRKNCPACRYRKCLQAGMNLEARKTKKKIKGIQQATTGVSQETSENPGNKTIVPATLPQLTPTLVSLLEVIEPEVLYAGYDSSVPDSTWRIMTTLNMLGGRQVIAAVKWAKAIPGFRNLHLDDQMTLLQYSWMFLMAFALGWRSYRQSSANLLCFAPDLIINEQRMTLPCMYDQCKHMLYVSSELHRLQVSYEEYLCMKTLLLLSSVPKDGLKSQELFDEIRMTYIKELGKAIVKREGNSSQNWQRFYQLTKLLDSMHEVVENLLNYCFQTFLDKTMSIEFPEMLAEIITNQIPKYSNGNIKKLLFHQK
Sequence of Bile acid receptor (Homo sapiens) (Q96RI1 whole entry, looked up, the tested form may be a part): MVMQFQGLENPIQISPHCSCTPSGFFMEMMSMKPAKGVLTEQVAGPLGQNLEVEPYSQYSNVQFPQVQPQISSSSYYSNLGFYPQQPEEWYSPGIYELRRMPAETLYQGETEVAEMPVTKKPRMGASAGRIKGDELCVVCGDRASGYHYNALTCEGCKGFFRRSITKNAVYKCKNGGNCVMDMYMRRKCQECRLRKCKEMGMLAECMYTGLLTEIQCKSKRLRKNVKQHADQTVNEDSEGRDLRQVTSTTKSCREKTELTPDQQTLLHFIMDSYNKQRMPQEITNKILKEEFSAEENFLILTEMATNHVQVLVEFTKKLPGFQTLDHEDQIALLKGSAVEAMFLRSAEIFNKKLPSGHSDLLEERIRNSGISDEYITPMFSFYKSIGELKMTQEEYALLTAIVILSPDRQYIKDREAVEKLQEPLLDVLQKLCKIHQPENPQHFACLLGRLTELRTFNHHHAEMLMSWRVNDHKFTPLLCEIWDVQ
Sequence of Nuclear receptor subfamily 4 group A member 2 (Homo sapiens) (P43354 whole entry, looked up, the tested form may be a part): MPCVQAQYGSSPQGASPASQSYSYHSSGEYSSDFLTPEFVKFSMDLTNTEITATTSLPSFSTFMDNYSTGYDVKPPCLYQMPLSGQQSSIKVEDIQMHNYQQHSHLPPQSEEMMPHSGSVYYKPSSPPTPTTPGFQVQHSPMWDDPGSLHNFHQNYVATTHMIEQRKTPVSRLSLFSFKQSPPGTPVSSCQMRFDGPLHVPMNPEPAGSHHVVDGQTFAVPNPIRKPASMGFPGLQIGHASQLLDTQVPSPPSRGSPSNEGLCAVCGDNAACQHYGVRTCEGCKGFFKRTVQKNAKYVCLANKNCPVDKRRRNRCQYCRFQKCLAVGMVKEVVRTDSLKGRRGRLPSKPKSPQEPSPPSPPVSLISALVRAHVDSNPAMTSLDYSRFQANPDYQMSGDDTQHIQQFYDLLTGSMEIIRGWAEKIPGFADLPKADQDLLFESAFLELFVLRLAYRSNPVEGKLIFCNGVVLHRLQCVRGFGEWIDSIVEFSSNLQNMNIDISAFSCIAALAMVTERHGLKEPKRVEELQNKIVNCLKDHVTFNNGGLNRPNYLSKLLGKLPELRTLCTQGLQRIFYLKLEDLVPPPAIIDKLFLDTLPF
Sequence of Nuclear respiratory factor 1 (Homo sapiens) (Q16656 whole entry, looked up, the tested form may be a part): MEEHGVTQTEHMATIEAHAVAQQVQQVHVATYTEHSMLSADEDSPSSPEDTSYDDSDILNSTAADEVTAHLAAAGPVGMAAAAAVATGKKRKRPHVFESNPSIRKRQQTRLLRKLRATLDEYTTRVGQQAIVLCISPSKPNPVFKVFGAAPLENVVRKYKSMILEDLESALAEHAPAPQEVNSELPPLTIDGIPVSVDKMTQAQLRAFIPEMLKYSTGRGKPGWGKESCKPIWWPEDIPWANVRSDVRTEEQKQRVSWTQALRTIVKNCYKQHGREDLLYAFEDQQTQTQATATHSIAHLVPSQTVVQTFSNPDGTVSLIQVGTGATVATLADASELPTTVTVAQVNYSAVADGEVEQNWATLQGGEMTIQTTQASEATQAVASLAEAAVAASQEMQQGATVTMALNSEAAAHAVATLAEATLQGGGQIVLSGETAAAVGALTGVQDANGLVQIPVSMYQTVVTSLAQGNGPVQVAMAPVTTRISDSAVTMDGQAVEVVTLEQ
Sequence of Myc proto-oncogene protein (Homo sapiens) (P01106 whole entry, looked up): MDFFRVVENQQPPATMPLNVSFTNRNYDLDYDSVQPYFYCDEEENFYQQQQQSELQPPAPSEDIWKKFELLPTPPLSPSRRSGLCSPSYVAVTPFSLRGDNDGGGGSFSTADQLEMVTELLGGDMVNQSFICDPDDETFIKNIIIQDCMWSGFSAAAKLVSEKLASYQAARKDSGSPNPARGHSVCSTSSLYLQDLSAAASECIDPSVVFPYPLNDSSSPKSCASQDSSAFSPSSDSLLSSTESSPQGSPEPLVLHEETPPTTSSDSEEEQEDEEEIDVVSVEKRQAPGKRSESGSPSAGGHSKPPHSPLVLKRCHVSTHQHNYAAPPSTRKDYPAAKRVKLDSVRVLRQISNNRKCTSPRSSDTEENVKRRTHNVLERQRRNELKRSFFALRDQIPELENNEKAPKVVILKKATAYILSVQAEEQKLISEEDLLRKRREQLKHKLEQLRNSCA
Sequence of Oxysterols receptor LXR-alpha (Homo sapiens) (Q13133 whole entry, looked up): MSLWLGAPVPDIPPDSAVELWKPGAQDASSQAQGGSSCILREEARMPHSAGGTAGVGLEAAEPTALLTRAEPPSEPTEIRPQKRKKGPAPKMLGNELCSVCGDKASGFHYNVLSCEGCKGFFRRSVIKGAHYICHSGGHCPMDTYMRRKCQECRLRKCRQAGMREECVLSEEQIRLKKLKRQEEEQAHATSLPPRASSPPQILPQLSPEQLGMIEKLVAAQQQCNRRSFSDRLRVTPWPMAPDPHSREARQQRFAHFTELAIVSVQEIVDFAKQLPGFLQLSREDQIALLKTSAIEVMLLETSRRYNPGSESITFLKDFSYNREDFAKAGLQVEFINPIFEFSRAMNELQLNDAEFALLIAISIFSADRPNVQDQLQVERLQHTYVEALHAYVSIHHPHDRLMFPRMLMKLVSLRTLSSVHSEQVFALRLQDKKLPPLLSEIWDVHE
Sequence of Hepatocyte nuclear factor 4-alpha (Homo sapiens) (P41235 whole entry, looked up, the tested form may be a part): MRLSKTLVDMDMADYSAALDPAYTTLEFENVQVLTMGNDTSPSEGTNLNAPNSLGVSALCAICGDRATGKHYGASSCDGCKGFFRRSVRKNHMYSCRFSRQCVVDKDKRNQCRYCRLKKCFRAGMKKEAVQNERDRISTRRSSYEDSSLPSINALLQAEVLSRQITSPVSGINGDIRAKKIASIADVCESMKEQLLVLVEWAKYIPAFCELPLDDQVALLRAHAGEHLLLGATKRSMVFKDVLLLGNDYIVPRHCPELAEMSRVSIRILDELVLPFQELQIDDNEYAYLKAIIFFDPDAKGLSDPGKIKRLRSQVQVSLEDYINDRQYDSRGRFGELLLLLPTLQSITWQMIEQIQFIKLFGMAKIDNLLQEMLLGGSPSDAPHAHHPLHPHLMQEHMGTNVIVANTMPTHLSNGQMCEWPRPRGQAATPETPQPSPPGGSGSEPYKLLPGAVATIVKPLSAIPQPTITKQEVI

`C=C/C(C)=C/C/C=C(\C)CCC=C(C)C`: the compound was classed as inactive in experiment [1], in experiment [2], in [3], in [4], in [5] and in experiment [6]. Further, the result in experiment [7], in experiment [8], in [11] and in experiment [12] was inactive. Besides, the values for the AC50 in experiment [9] and in experiment [10] were 100 µM (active) and 67.1 µM (active), respectively.
With `CC1=CC[C@@H](C(C)(C)O)CC1`, the call in experiment [13], in experiment [14], in experiment [15], in experiment [2], in [5] and in experiment [6] was inactive. Also, the call in [7], in [8], in experiment [9], in [11] and in experiment [12] was inactive. For the same compound, in experiment [10], the AC50 is 40.6 µM (active).
With `C=C(C)CCCC(C)CCO` (configuration not stated), the call in experiment [13], in experiment [14], in [2], in [3], in experiment [4] and in experiment [5] was inactive. Moreover, the call in experiment [6], in experiment [7], in experiment [8], in experiment [9], in experiment [11] and in experiment [12] was inactive. For the same compound, in [10], the AC50 is 59.7 µM (active).
`CCCCOCCOC(=O)c1ccccc1C(=O)OCCOCCCC`: the outcome in [16], in experiment [14], in experiment [2], in experiment [3], in [5] and in experiment [6] was inactive. The call in experiment [8], in [11] and in experiment [12] was inactive. Further, the results for the AC50 in experiment [4] and in experiment [10] were 45.3 µM (active) and 37.7 µM (active), respectively.
As for `CCCO[Si](OCCC)(OCCC)OCCC`, the result in experiment [1], in [2], in experiment [3], in experiment [4], in [5] and in experiment [6] was inactive. In addition, the result in experiment [8], in experiment [10], in experiment [11], in experiment [12], in [17] and in experiment [18] was inactive. Also, in experiment [19], the outcome was inactive.
As to `CC(=O)c1ccc2ccccc2c1`, the compound was called inactive in experiment [1], in [4], in experiment [5], in [6], in experiment [7] and in [8]. The outcome in experiment [10], in experiment [11] and in experiment [12] was inactive.
`NC(=O)c1c(Cl)cccc1Cl`: the outcome in experiment [16], in [15], in [2], in [5], in experiment [6] and in [7] was inactive. Moreover, the outcome in [8], in [9], in [10], in experiment [11], in experiment [18] and in [19] was inactive. For the same compound, the AC50 in [17] is 0.0671 µM (active).
Take `c1ccc2c(c1)-c1ccc3ccc4cccc5cc-2c1c3c45`: the compound was classed as inactive in experiment [13], in experiment [14], in [15], in experiment [2], in [3] and in [4]. Moreover, the call in experiment [5], in [6], in experiment [8], in experiment [9], in [11] and in experiment [12] was inactive. In [19], the result was inactive. Besides, the AC50 in experiment [10] was 0.205 µM (active); in experiment [17] it was 0.0352 µM (active); in experiment [18] it was 0.667 µM (active).
As for `CCOC(=O)C(=O)OCC`, the compound was classed as inactive in [1], in experiment [15], in experiment [5], in experiment [6], in experiment [8] and in experiment [9]. The outcome in experiment [10], in experiment [11] and in [12] was inactive.
Take `CCC(=O)OCC=Cc1ccccc1`: the result in experiment [16], in [14], in experiment [15], in [2], in [3] and in experiment [5] was inactive. Moreover, the outcome in [6], in experiment [8], in [9], in experiment [11], in [17] and in experiment [19] was inactive. Also, the AC50 in experiment [10] was 36.3 µM (active); in experiment [18] it was 20 µM (active).
